We go through 40 compounds from PubChem BioAssay (NCI).

Compounds without any hit were thinned out: in the full panel of roughly 83,000, 20% have a hit.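 A percent growth of 40 corresponds to 60% growth inhibition; 0 means no net growth; -100 means all cells died. Active threshold: below 10.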 Active and inactive are the calls of the source.

This assay concerns HS 578T breast. The assay can be described thus: NCI-60 one-dose screen, 48 h (100 = growth as untreated, 0 = no growth, -100 = all killed). To be noted: 10 µM. How it is done: Growth inhibition of the HS 578T human tumor cell line is measured as a screen for anti-cancer activity. Cells are grown in 96 well plates and exposed to the test compound for 48 hours. Compounds are tested at a single concentration, which is 10^-5 M for most compounds. The reported endpoint is percent growth (GI% or GIPRCNT), where numbers from 0 - 100% represent growth inhibition, and numbers from -100% - 0 represent cell death. For example, a value of 40 represents 60% growth inhibition. A value of 0 means no net growth occurred over the course of the experiment. A value of -40 indicates 40% of cells at the beginning of the experiment died by the end of the experiment. A value of -100 means all cells are dead at the end of the experiment.
NCI-60 Human Tumor Cell Lines Screen was performed using the standard one-dose NCI protocol, which is described in more detail at https://dtp.cancer.gov/discovery_development/nci-60/default.htm.
Compounds with GIPRCNT values below 10 were considered active. Activity score was based on GIPRCNT using the following formula: […]
Score is 0 for GIPRCNT values of 100 or above, 50 for GIPRCNT values of 0, and 100 for GIPRCNT values of -100.
With `Cc1ccc2oc(=O)cc(/C(=C3/C=CC=N3)c3ccc[nH]3)c2c1`, the growth was 12.9% (inactive).

Regarding `CCOc1nc(-c2ccccc2)cc2c(O)c(C(=O)NCCCO)[nH]c(=O)c12`, the growth is 100% (inactive). For `Nc1ccn([C@@H]2O[C@H](COP(=O)(O)O[C@@H]3C[C@H](n4cc(F)c(=O)[nH]c4=O)O[C@@H]3COP(=O)(O)O[C@@H]3C[C@H](n4cc(F)c(=O)[nH]c4=O)O[C@@H]3COP(=O)(O)O[C@@H]3C[C@H](n4cc(F)c(=O)[nH]c4=O)O[C@@H]3COP(=O)(O)O[C@@H]3C[C@H](n4cc(F)c(=O)[nH]c4=O)O[C@@H]3COP(=O)(O)O[C@@H]3C[C@H](n4cc(F)c(=O)[nH]c4=O)O[C@@H]3COP(=O)(O)O[C@@H]3C[C@H](n4cc(F)c(=O)[nH]c4=O)O[C@@H]3COP(=O)(O)O[C@@H]3C[C@H](n4cc(F)c(=O)[nH]c4=O)O[C@@H]3COP(=O)(O)O[C@@H]3C[C@H](n4cc(F)c(=O)[nH]c4=O)O[C@@H]3COP(=O)(O)O[C@@H]3C[C@H](n4cc(F)c(=O)[nH]c4=O)O[C@@H]3COP(=O)(O)O[C@@H]3C[C@H](n4cc(F)c(=O)[nH]c4=O)O[C@@H]3COP(=O)(O)OCCOCCOCCOCCOCCOCCO)[C@H](O)C2O)c(=O)n1` (stereo not given in full), the growth was 111% (inactive). `Cc1ccc(Cl)cc1Nc1nc(C(F)(F)F)ccc1C(=O)N/N=C/c1c(Cl)cccc1Cl`: the growth was -10.1% (active). Turning to `O=C(NNC(=O)c1ccncc1)Nc1ccc([N+](=O)[O-])cc1`, the growth is 107% (inactive).

`COc1cc2nc(Sc3sc(N)nc3C)n(-c3ccc(Oc4ccccc4)cc3)c(=O)c2cc1OC`: the growth was 88.5% (inactive). In the case of `COc1ccc(-c2cc(/C=C/C(=O)c3ccc(N)cc3)[nH]n2)cc1OC` it was 1.16% (active); in that of `COCc1cc2c(cc1Br)OCO2`, 101% (inactive); in that of `NC(N)=NS(=O)(=O)c1ccc(Nc2ccc3nnc(-c4ccncc4)n3n2)cc1`, 99.6% (inactive). With `Cn1c(=O)c2[nH]c(C(O)c3ccc(Cl)cc3)nc2n(C)c1=O` (stereo not given), the growth is 87.9% (inactive). For `COc1ccc2nc(-c3ccccc3)cc(C(C)=O)c2c1`, the growth is 94.3% (inactive).

As to `O=C(Nc1ccc(Oc2ccc(Nc3nc4ccccc4s3)cc2)cc1)Nc1ccc(Cl)c(Cl)c1`, the growth was 61.9% (inactive). In the case of `CN1/C(=C\C(I)C(I)C2=[N+](C)c3ccccc3C2(C)C)C(C)(C)c2ccccc21` (stereo not given) it was 42.8% (inactive); in that of `OC(CNC1CCCC1)Cn1c2ccccc2c2ccccc21` (stereo not given), 63.6% (inactive); in that of `Nc1ccc(Sc2ccc3c4c2cccc4c(=O)n2c4ccccc4nc32)cc1`, 59.6% (inactive). Then `Cc1ccc(S(=O)(=O)Nc2cccc3[nH]c(C(F)(F)F)nc23)cc1`, with 24.4% (inactive). With `O=C(Nc1cccc(C(F)(F)F)c1)C(Cl)Cl`, the growth is 107% (inactive). Then `O=c1oc2c3ccc4cnccc4c3[nH]c2c2ccccc12`, with 68.1% (inactive); and `O=C(/C=C/c1nnc2n(Cc3ccccc3)c(=O)c3c4c(sc3n12)CCCC4)c1ccccc1`, with 110% (inactive). Turning to `CCN(CC)CC(O)CNc1ccnc2cc(Cl)c(Cl)cc12` (stereo not given), the growth was 103% (inactive). In the case of `O=C(OCC1OC(n2cc(C(F)(F)F)c(=O)[nH]c2=O)CC1OC(=O)c1ccc([N+](=O)[O-])cc1)c1ccc([N+](=O)[O-])cc1` (stereo not given) it was 88.5% (inactive); in that of `O=C(Nc1cccc(-c2nc3ccccc3[nH]2)c1)c1cccc(NC(=O)c2ccco2)c1`, 79.4% (inactive); in that of `COc1ccc(-c2nnc(N3CCN(C(=O)CN4CCN(c5ccc(Cl)cc5)CC4)CC3)nc2-c2ccc(OC)cc2)cc1`, 72.2% (inactive). `Cc1ccc(/C(CS(=O)(=O)c2ccc(C)cc2)=N\O)cc1`: the growth was 113% (inactive). In the case of `CC1(C)Cc2c(cn(Cc3ccccc3)c2-c2ccccc2)-c2oncc21` it was 103% (inactive); in that of `NC1CCC(Nc2nc(NCc3ccc(-c4ccccc4O)nc3)c3ncn(C4CCCC4)c3n2)CC1` (stereo not given), 8.94% (active); in that of `Clc1cc(Cl)c(OCCCCCCN2CCNCC2)c(Cl)c1`, 55.3% (inactive).

For the compound `Cc1ccc(S(=O)(=O)Oc2ccccc2-c2ccccc2)cc1`, the growth is -21.5% (active). Take `O=NN(CCCl)C(=O)NCc1ccc(-c2ccc(CNC(=O)N(CCCl)N=O)cc2)cc1`: the growth is 116% (inactive).

Take `COc1ccc(OC)c([N+](=O)[O-])c1C=O`: the growth was 89.6% (inactive). Then `COc1ccc(/C(=C/c2cc(OC)c(OC)cc2[N+](=O)[O-])C(=O)O)cc1`, with 114% (inactive). As for `C=CCn1ccc(=O)nc1SC`, the growth is 106% (inactive).

For the compound `CCOC(=O)/C(C#N)=C(/C)C1CC1`, the growth is 107% (inactive).

Turning to `COc1cc(-c2cc(-c3ccc(C)cc3)nc3nc(N)[nH]c(=O)c23)ccc1Oc1ccnc2cc(Cl)ccc12`, the growth is 91.2% (inactive). Then `COc1cc(/C=C/C(=O)c2cc(-c3ccccc3)ccc2O)cc(OC)c1OC`, with 82.3% (inactive). As for `NS(=O)(=O)c1ccc(N2N=C(c3ccc(-c4ccccc4)cc3)CC2c2ccc(Cl)cc2)cc1` (stereo not given), the growth was 88.6% (inactive). Take `COc1ccc2c(c1)/C(=C/c1cc(OC)c(OC)c(OC)c1)C(=O)N2C`: the growth is -12.4% (active).

Take `COc1cccc(C(=O)NNc2nc(N3CCOCC3)nc(N3CCN(C(c4ccccc4)c4ccccc4)CC3)n2)c1`: the growth is 80.1% (inactive).

Take `CC(C)CCN(CCCNc1c2c(nc3cc(Cl)ccc13)CCCC2)CCC(C)C`: the growth is 76.1% (inactive). On to `COc1cc(CSc2nc3ccc(C)cc3c(=O)n2-c2ccccc2)cc(OC)c1OC`, for which the growth is 28.2% (inactive).
